Screening results from PubChem BioAssay.
FLuc counter: counter-screen for miR-21 project: firefly luciferase inhibitors or activators; P08659; purified FLuc, Km substrates, luminescence inhibition; Potency, µM (titrated, usually from 57.5 µM), for the others: top-dose activity change, negative = inhibition, most hits filed as inhibitors; 360,000 compounds, 6.9% hits; AID 588342;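 further: plate controls were vehicle for no effect and reference inhibitor for full effect; nearly all actives have a fitted effect of over 55% in size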
Target sequence (P08659 whole entry, looked up): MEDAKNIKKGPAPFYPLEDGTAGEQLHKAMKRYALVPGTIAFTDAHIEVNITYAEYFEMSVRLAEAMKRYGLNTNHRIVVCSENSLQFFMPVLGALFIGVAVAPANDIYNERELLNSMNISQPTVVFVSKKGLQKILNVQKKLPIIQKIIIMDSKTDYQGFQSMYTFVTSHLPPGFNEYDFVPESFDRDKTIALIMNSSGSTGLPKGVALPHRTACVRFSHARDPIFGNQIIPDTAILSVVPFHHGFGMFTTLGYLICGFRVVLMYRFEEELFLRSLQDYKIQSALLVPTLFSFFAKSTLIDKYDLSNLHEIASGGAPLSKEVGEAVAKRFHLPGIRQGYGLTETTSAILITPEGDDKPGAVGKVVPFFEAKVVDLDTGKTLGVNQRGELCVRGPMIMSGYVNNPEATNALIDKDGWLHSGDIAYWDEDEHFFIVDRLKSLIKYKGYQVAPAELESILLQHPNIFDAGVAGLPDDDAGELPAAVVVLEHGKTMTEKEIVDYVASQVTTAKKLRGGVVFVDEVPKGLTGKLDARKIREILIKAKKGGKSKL
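Purified P. pyralis luciferase, 10 nM final, with Km-level 10 uM D-luciferin and 10 uM ATP in 50 mM Tris acetate pH 7.5, 10 mM Mg acetate, 0.01% Tween-20, 0.05% BSA; 6-point qHTS titration about 60 µM downward; luminescence read.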
SMN2 splice enh: increases expression of the SMN2 splice variant; HEK293 SMN2-luciferase splicing reporter, luminescence, 30-36 h; Potency, µM (doses to about 46.1 µM), without a hit: top-dose activity change, positive = activation, most hits filed as activators; 210,000 compounds, 2.8% hits; AID 1458; further: % of control where 0% means no effect; nearly all actives have a fitted effect of over 55% in size
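qHTS luciferase splicing reporter: luminescence rises when SMN2 exon 7 is included in transfected HEK293 cells. Compound exposure lasted 30-36 h at 37C, with 4.5 mM final sodium butyrate as control, followed by a ONE-Glo read.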
NPC1 prom act: NPC1 promoter activation; Huh7 NPC1 promoter luciferase reporter, 24 h; Potency, µM (series often up to 9.22 µM), inactives show at the highest dose activation, hits mostly activators; 320,000 compounds, 2.4% hits; AID 485313; further: % of control where 0% means no effect; nearly all actives have a fitted effect of over 60% in size
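Stable NPC1-promoter luciferase Huh7 line; cpd (DMSO) 24 h, 37 °C, 5% CO2; Amplite luciferase reagent 10 min RT; luminescence readout. qHTS format.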
Rab9 promoter act: Rab9 promoter activation. Huh7 Rab9 promoter-luciferase reporter, luminescence, 24 h. Potency, µM (series often up to 9.22 µM), inactives show at the highest dose activation, negative = inhibition, most hits filed as activators. 320,000 compounds, 2.8% hits; further: % of control where 0% means no effect; nearly all actives have a fitted effect of over 60% in size
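Quantitative HTS format; Huh7 Rab9-luciferase reporter cells (1500/well) receive compound 2 h post-plating, incubate 24 h at 37 °C, then get luciferase reagent for 10 min before luminescence reading.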
ELG1 genotoxic: induces genotoxicity in HEK293T cells with luciferase-tagged ELG1 | HEK293T ELG1-luciferase reporter, luminescence, 16 h | Potency, µM (series often up to 46 µM), inactives show at the top dose activity change, positive = activation, hits mostly activators | 330,000 compounds, 1.3% hits; further: % of control where 0% means no effect; nearly all actives have a fitted effect of over 60% in size
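HEK293T cells expressing luciferase-tagged ELG1 were treated with compound or DMSO for 16 hr at 37°C. Luciferase activity was then read after 30 min with ONE-Glo at room temperature; rising signal flags genetic stress.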
p53 reactivator: re-activators of mutant p53. H1299 p53-A138V BP100-luciferase reporter, luminescence, 24 h. Potency, µM (doses to about 92.2 µM), for inactives: top-dose activity change, positive = activation, actives largely listed as activators. 320,000 compounds, 0.063% hits; further: % of control where 0% means no effect; nearly all actives have a fitted effect of over 45% in size
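H1299 (p53-null), stable ts p53-A138V + BP100-Luc; 1000 cells/well, Opti-MEM/10% FBS; cpd 4 pt, 1:5; 24 h, 37 deg C, 5% CO2; detection reagent 10 min RT; luminescence.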
* = called active by the depositor; u = inconclusive; x = not tested or not shown; [ ] = dose if it differs, or a comment. In the library only some 7.4% were active in any assay of this set; here they are far more common. The call rests on the fitted dose curve; in most records, active means well fitted curve in the direction sought with a large enough effect; inconclusive means small, poorly fitted or top-dose-only effect, or another doubt; inactive means no such curve, though single readings can be large; an effect the other way counts as inactive or inconclusive. Potency means the concentration at half of the fitted maximal effect.

SMILES	FLuc counter	SMN2 splice enh	NPC1 prom act	Rab9 promoter act	ELG1 genotoxic	p53 reactivator
O=C(c1ccc(-c2ccc([N+](=O)[O-])cc2)o1)N1CCCCC1	6.7µM*	u	4µM*	1µM*	u	x
CC(=O)Nc1cccc(-c2cn3ccccc3n2)c1	19µM*	u	16%	27%	13%	2%
COc1ccc(/C=C/C(=O)CCC(=O)O)cc1	6.7µM*	x	u	2.8µM*	9%	11%
Cc1ccc(Cl)cc1-n1ncc2c(N3CCC(C)CC3)ncnc21	-8%	x	x	x	x	x
COc1ccc(-c2cccc(NS(=O)(=O)c3ccccc3[N+](=O)[O-])c2)nn1	2%	x	-1%	4%	3%	9%
O=C(N/N=C/c1ccccc1OCc1ccccc1Cl)c1cccnc1	24µM*	-21%	0%	-5%	5%	-1%
NS(=O)(=O)c1cc(C(=O)OCC(=O)c2ccc3c(c2)OCCO3)ccc1Cl	0.21µM*	-1%	2.8µM*	2.8µM*	u	2%
Cc1c(C(=O)Nc2ccc(Cl)cc2)c2ccccn2c1CCc1ccncc1	3µM*	-3%	u	u	3%	u
O=c1c(-c2ccc(Cl)cc2)nc2cnc(N3CCNCC3)nc2n1Cc1ccc(F)cc1	x	-5%	x	x	x	x
CC(C)C(=O)Nc1cccc(C(=O)Nc2nnc(C(C)C)s2)c1	u	11µM*	2.8µM*	1.4µM*	u	u
Nc1nc(SCC(=O)NCCO)nc2sc3c(c12)CCCC3	17µM*	10%	6%	-2%	11%	-2%
Cc1ccc2scc(N3CCC(C)CC3)c(=O)c2c1	1.2µM*	x	x	x	x	x
O=C(O)c1ccc2c(c1)C(=O)N(CCc1ccc(O)cc1)C2=O	2%	x	0%	-2%	x	x
Cc1nc(C)c(-c2csc(Nc3ccc(C(=O)O)c(O)c3)n2)s1	12µM*	x	-2%	4%	-4%	u
COc1ccc(-c2csc(NC(=S)NC(=O)c3ccco3)n2)cc1	0%	u	-3%	-1%	20%	14%
Brc1ccc(/C=N/Nc2ccc3ccccc3n2)cc1	3µM*	u	3.5µM*	2.5µM*	u	13%
COc1ccccc1NC(=O)Nc1nc(CC(=O)Nc2cccc(F)c2)cs1	17µM*	x	-6%	8%	-9%	-16%
O=C1CCCc2nc(N3CCN(C(=O)c4ccco4)CC3)ncc21	27µM*	x	4µM*	2.5µM*	21µM*	0%
COc1ccc(C(CNC(=O)c2cc3ccccc3o2)N2CCCC2)cc1 (centres undefined)	-12%	x	1%	0%	2%	-3%
COc1ccccc1NC(=O)Nc1nc(CC(=O)Nc2ccc(F)cc2)cs1	-10%	x	-4%	-3%	-4%	7%
Cc1ccc2nc(N/N=C\c3cccc(C)n3)cc(C)c2c1	x	-8%[9.22 µM]	x	x	x	x
CCOc1ccccc1C1C(C(=O)Nc2ccccc2)=C(C)Nc2nc(SCC(=O)c3ccc(C)cc3)nn21 (centres undefined)	-1%	x	x	x	x	x
Clc1ccc(CSc2snnc2-c2ccccc2)c(Cl)c1	13µM*	u	u	20%	u	40µM*
COc1ccc(NC(=O)CN(c2ccc(OC)c(Cl)c2)S(=O)(=O)c2ccccc2)c(OC)c1	-2%	x	-4%	0%	-1%	x
N#CCC(=O)Nc1ccc(C(=O)OCC(=O)c2ccc3c(c2)OCO3)cc1	u	x	u	4µM*	12%	8%
SMILES	FLuc counter	SMN2 splice enh	NPC1 prom act	Rab9 promoter act	ELG1 genotoxic	p53 reactivator
O=C(O)c1ccc(N2CCCCC2)cc1O	15µM*	x	16%	1%	6%	16%
Cc1ccc(Nc2c(-c3ccccn3)nc3cc(C)ccn23)cc1	-11%	-75%	-15%	-16%	u	u
CCC1(C)Cc2c(sc3nc(SC)[nH]c(=S)c23)CO1 (centres undefined)	u	x	-5%	-1%	-8%	18%
Cc1onc(-c2ccccc2)c1C(=O)Nc1nc(-c2ccccc2)cs1	19µM*	u	12%	u	u	u
COC(=O)C1CCN(C(=O)c2oc3c(Cl)cc(C)cc3c2C)CC1	11µM*	x	0.79µM*	0.63µM*	u	16µM*
COc1ccc2nc(NC(=O)CN3CCN(C)CC3)sc2c1	u	-11%	1%	-3%	10%	14%
Cc1ccc(NC(=O)c2csc(-c3ccccc3)c2C)cc1	0.095µM*	-4%	0.11µM*	0.32µM*	u	u
CCn1c(CNc2ccc(C(=O)O)cc2)nc2ccccc21	-4%	-2%	x	x	x	x
COc1ccc2nc(N3C(=O)/C(=C/c4ccccc4)NC3=S)sc2c1	11µM*	-19%	1%	-2%	-4%	8%
COC(=O)N1C(c2ccccc2)=Cc2ccccc2C1CC(C)=O (centres undefined)	x	16%[9.22 µM]	x	x	x	x
O=C(Nc1ccc(N2CCN(C(=O)c3ccco3)CC2)cc1)c1ccccc1Br	1%	x	7%	1%	-17%	-22%
Cc1ccc(NC(=O)c2cc(S(=O)(=O)N(C)C3CCCCC3)ccc2F)cc1C	-5%	x	x	x	x	x
O=C(c1cc(C2CC2)nc2ccccc12)N1N=C(C(F)F)CC1(O)C(F)F (centres undefined)	-2%	-11%	-3%	4%	0%	21%
COc1ccc(/C=C/C(=O)Nc2ccccc2C(F)(F)F)cc1	u	u	u	u	10%	14%
Cc1ccc(C(=O)CC2(O)C(=O)N(CCc3ccccc3)c3ccc(Cl)cc32)cc1 (centres undefined)	-9%	-42%	x	x	x	x
CC1(C)Cc2c(sc3nc(SCC(=O)O)nc(N)c23)CO1	-18%	x	-3%	2%	0%	0%
CCc1ccc(NC(=O)c2ccc3c(=O)n4c(nc3c2)CCCCC4)cc1	17µM*	x	19%	0%	-8%	7%
Cc1c(C(=O)N2CCc3ccccc3C2)sc2nc(-c3ccccc3)cn12	u	2%	-4%	0%	-13%	-3%
Cc1ccccc1-n1c(C)cc(/C=N/NC(=O)c2ccncc2)c1C	3.8µM*	4%	21%	15%	8%	u
Cc1ccccc1S(=O)(=O)O[C@@H]1NS(=O)(=O)c2ccccc21	x	-11%[9.22 µM]	x	x	x	x
CCCCN([C@H](CO)C(C)C)S(=O)(=O)c1ccccc1Br	x	x	x	x	0%	0%
O=C(Nc1ccc(N2CCCCCC2)cc1)c1ccc[nH]1	x	x	1.1µM*	0.4µM*	u	u
